# Shown is part of a subset that was picked to be rich in the strongest signals.
# Tested on: Neu5Ac(a2-6)Gal(b1-4)GlcNAc(b1-2)Man(a1-6)[GlcNAc(b1-2)Man(a1-3)]Man(b1-4)GlcNAc(b1-4)GlcNAc
# Assay: glycan array binding signal (z-score within array); higher = stronger binding
# Settings: glycan notation: IUPAC condensed, linker removed
# Outline: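 The Consortium for Functional Glycomics database supplied 3228 glycan arrays, of which those lacking an available protein sequence were dropped. The binding signal, a within-array Z-score, was averaged across arrays of the same protein sequence and across linkers. Negative scores can be read as non-binding.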
# PILRb (Mus musculus), Q2YSF2, sequence (Q2YSF2 entry or part of it): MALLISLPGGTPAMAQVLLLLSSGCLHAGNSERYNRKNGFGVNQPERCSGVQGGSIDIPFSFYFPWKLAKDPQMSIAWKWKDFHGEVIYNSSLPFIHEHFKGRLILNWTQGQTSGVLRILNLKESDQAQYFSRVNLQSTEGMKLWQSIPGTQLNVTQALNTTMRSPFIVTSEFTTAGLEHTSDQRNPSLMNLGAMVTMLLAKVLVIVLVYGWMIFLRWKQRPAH
# Aggrecan (Rattus norvegicus), NP_071526, sequence (chain, as listed by the source): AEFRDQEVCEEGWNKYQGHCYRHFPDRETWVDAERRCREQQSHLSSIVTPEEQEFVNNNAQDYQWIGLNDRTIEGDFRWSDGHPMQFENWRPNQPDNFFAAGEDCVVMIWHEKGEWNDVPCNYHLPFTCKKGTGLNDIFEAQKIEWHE
row,Substance,glycan array binding signal (z-score)
1,"Aggrecan (Rattus norvegicus), NP_071526",-0.187
2,"PILRb (Mus musculus), Q2YSF2",-0.407
3,MpAFP RI GFP (Marinomonas primoryensis),-0.058

# Source: the supplement of paper PMC8728848
